# From PubChem BioAssay AID743279 (National Center for Advancing Translational Sciences (NCATS), 2014)
# Out of some 360,000 compounds screened, about 17,000 (4.7%) were called active. Roughly 5% stayed inconclusive and do not appear here. The sample as a whole holds a higher share of actives than the screen did. Unmarked numbers belong to inactive results. Rule as the data show it: active = activity change below about -50%; inconclusive = mostly about -30% to -49%; inactive = weaker than that.
# Experiment: qHTS for Inhibitors of Inflammasome Signaling: IL-1-beta AlphaLISA Primary Screen
# Conditions: THP-1 LPS/ATP IL-1B secretion, 16 h; at 57.5 µM, hits give low values
# How it was run: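 Secreted IL-1B measured by AlphaLISA bead assay after 16 h compound exposure of THP-1 cells; compounds (final up to 57.5 uM) added 1 h before LPS (250 ng/mL) and ATP (1.25 mM) stimulation; lower signal means less secretion.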
# % is scaled to controls: 0 for no effect and ±100 for the full control effect.
row,Structure (SMILES),activity change
1,COc1cccc(NC(=O)Nc2ccc(F)cc2)c1,-27.3%
2,Cc1[nH]c2ccccc2c1C(=O)C(=O)NCc1nnnn1-c1cccc(F)c1,10.9%
3,CC(C)(O)C#Cc1ccc(CNC[C@H]2O[C@@H](n3cnc4c(=O)[nH]c(N)nc43)[C@H](O)[C@@H]2O)s1,0%
4,O=C(NNC(=O)c1ccccc1O)c1ccccc1O,67.1%
5,CSCCC(NC(=O)C1CCC(C)CC1)C(=O)NCc1ccco1 (stereo not given),-25.5%
6,CNN/C(N=Cc1ccc([N+](=O)[O-])s1)=N\S(=O)(=O)c1cc(C)c(Cl)cc1SCc1ccccc1,-7.5%
7,CC(C)(C)n1nnnc1C(c1ccc2ncccc2c1)N1CCSCC1 (stereo not given),-23.4%
8,C1=C(CCNc2ncnc3c2cnn3-c2ccccc2)CCCC1,-3.14%
9,C[C@H]1CN(c2ccc(Br)cc2)C(=O)[C@@H]1CC(=O)Nc1ccc(Br)cc1,3.7%
10,C=CCC[C@@H](Cc1ccc(F)cc1)C(=O)O[C@H](CNC(=O)[C@H](CC=C)CC(=O)N(CCO)Cc1ccccc1)c1ccccc1,-58.8% (active)
11,Clc1ccc2nc(CSc3ccccc3)cn2c1,-87.1% (active)
12,Cc1ccccc1C(CC(=O)c1cccs1)C(C#N)C#N (stereo not given),-107% (active)
13,NS(=O)(=O)c1ccc(CCNS(=O)(=O)c2cccc3cccnc23)cc1,7.82%
14,CCC(C(=O)NCc1ccccc1)n1c(Cc2cc(F)cc(F)c2)nc2ccccc21 (stereo not given),-4.41%
15,C#CCOCCOCCOCCNc1nc(N2CCN(C(=O)Cn3cc(CCO)nn3)CC2)nc(N2CCN(C(=O)[C@H](CCCCN)n3cc(CCCC)nn3)CC2)n1,2.45%
16,Cc1nnc(NC(=O)Nc2ccc(Cl)c(Cl)c2)s1,-94% (active)
17,CCn1nc(C(=O)NNC(=O)C2CSC3(C)CCC(=O)N23)c2ccccc2c1=O (stereo not given),4.8%
18,O=C(NC1CCCCC1)c1ccc(-c2ccc(Cl)cc2)o1,-76.5% (active)
19,Cc1cccc(NC(=S)N2CCC(C(=O)c3ccc(F)cc3)CC2)c1,-26.4%
20,Cc1cccc(NC(=O)c2ccc(COc3ccccc3[N+](=O)[O-])o2)n1,6.94%

row,Structure (SMILES),activity change
1,Cc1cccc2cc(CN(Cc3ccc4c(c3)OCO4)Cc3nnnn3C3CCCC3)c(=O)[nH]c12,-54.8% (active)
2,O=C1CC(C(=O)O)NC(=S)N1 (stereo not given),3.02%
3,COc1cccc(OCc2cc(C(=O)N3CCN(C(=O)c4ccco4)CC3)no2)c1,6.56%
4,OCCC#Cc1ccc(N2C(c3ccsc3)=Cc3ccc(F)cc3C2c2c[nH]c3ccccc23)cc1 (stereo not given),-15.9%
5,CN(C)c1nc(=Nc2cccc(Cl)c2)ss1,-9.51%
6,CCc1nc2c(OCc3ccccc3)cccn2c1N(C)C(=O)c1ccco1,-17.3%
7,Cc1cc(Nc2ccc(C(=O)N3CCCCC3)cc2)c2cccc(C)c2n1,-2.62%
8,CC(C)(C)NCc1cc(Br)ccc1OC1CCCC1,-13.9%
9,CS(=O)(=O)c1cccc(-c2ccc3nncn3c2)c1,11.3%
10,CCc1nc2ccc(C(=O)NC3CCN(Cc4ccccc4)CC3)cn2c1N(C)CCN1CCOCC1,-15.7%
11,Cc1cc(C)nc(SCC(=O)N(C)C)n1,0%
12,O=C(Nc1ccc(Cl)cn1)c1ccccc1-c1ccccc1,7.39%
13,CN1CCN(C(=O)c2ccc(-c3ccc(Br)cc3)o2)CC1,-71.3% (active)
14,O=C(Nc1ccc(Cl)c(C(F)(F)F)c1)C1Cc2c(-c3ccccc3Oc3ccccc3)ccnc2O1 (stereo not given),-13.9%
15,C[C@H]1CN([C@@H](C)CO)C(=O)CCCn2cc(nn2)CO[C@@H]1CN(C)S(=O)(=O)c1cccc(C#N)c1,12.5%
16,CCC(C)NC(=O)c1ccc(NC(=O)CC2SC(N3CCCCC3)=NC2=O)cc1 (stereo not given),-15.8%
17,CC(C)[C@H](NC(=O)c1ccccc1F)C(=O)Nc1cccc(S(=O)(=O)N2CCOCC2)c1,13.4%
18,CC1C(=O)Nc2ccccc2N1C(=O)c1c(F)cccc1F (stereo not given),-9.24%
19,O=C(C1CCN(CC2CCCCC2)CC1)N1CCCC1,-2.85%
20,Cn1c(=O)c2cc(NC(=O)NCCc3cccs3)ccc2n1Cc1cccc(C(F)(F)F)c1,1.3%

row,Structure (SMILES),activity change
1,CCc1nc2c(OCCOc3ccc(F)cc3)cccn2c1N(C)C(=O)c1ccccc1F,-11.7%
2,O=C1NN(c2ccccc2)C(=O)/C1=C/c1ccc(-c2cccc(C(=O)O)c2)o1,-4.59%
3,COc1ccc(NC(=O)C[C@H]2C(=O)N(CCc3ccccc3)C[C@@H]2C)cc1,-9.78%
4,C[C@@H]1CN([C@@H](C)CO)S(=O)(=O)c2ccc(-c3ccc(C(=O)N(C)C)cc3)cc2O[C@@H]1CN(C)Cc1ccccc1C(=O)O,23.1%
5,O=C(c1cc(-c2ccc(Cl)s2)nc2ccccc12)N1CCOCC1,-70.8% (active)
6,COc1ccc(C(C)(NC(C)=O)c2nc(-c3ccc(S(C)(=O)=O)cc3)cs2)cc1 (stereo not given),-7.6%
7,Cc1ccc(-n2ncc3c(=O)n(-c4ccc(C)c(C)c4)c(-c4ccco4)nc32)cc1,-18.4%
8,O=c1ccnc(Nc2ccc(Cl)cc2)[nH]1,0%
9,CC(NCc1ccccc1OC1CCCC1)c1ccccc1 (stereo not given),-82.2% (active)
10,CC1(C(=O)NCc2ccc3c(c2)OCO3)CCN1CCc1ccccc1 (stereo not given),10.6%
11,O=C(Nc1ccc(C2CC2(Cl)Cl)cc1)c1cccc([N+](=O)[O-])c1 (stereo not given),-90.4% (active)
12,Cc1ccc(S(=O)(=O)N[C@H](CO)C(C)C)cc1,-19.8%
13,c1ccc(-c2c[nH]c(-c3ccccc3)c2)cc1,14%
14,CNC(=O)C1CN(C(=O)c2cccc(S(=O)(=O)N3CCc4ccccc43)c2)c2ccccc2O1 (stereo not given),31.5%
15,CCOC(=O)C1=C(CCc2ccccc2)NC(=O)NC1c1ccc2ccccc2c1 (stereo not given),-52.7% (active)
16,O=C(NOCc1ccccc1)c1cccc([N+](=O)[O-])c1,-14.2%
17,O=C(Nc1ccncc1)c1ccc(Cl)c([N+](=O)[O-])c1,-64.8% (active)
18,COc1ccc(Br)cc1/C=N/Nc1ccc(S(=O)(=O)Nc2ccccc2C(=O)O)cc1[N+](=O)[O-],0%
19,COc1ccc(CCN2C(=O)C(C)=C(C)C2=O)cc1OC,-6.73%
20,COc1ccc(C(=O)Nc2ccc(F)cc2F)cc1,-11.8%
